Here are results for 40 compounds from ChEMBL document CHEMBL3433997, “St. Jude Leishmania screening dataset” (2016).

Solute carrier family 2, facilitated glucose transporter member 1 (Homo sapiens), sequence (P11166 whole entry): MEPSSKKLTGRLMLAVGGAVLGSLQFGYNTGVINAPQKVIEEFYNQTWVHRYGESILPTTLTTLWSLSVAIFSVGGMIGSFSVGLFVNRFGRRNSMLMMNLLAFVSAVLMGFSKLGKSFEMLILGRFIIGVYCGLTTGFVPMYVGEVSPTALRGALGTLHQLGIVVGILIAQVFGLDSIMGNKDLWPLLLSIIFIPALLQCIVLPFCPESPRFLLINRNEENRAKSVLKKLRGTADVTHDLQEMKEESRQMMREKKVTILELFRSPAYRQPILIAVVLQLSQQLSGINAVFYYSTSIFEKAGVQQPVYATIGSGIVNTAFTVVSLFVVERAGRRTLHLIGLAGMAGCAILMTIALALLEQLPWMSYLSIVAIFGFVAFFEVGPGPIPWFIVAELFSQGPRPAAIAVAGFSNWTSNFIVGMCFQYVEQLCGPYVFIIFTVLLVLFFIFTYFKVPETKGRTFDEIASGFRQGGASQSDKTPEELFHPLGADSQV

One assay concerns the target Solute carrier family 2, facilitated glucose transporter member 1 (Homo sapiens) (UniProt P11166). The assay is described as follows: ST_JUDE_LEISH: Cytotoxicity at 2uM final concentration against transgenic Leishmania Mexicana promastigotes LmGLUT1 that are glucose transport deficient and complemented with the human glucose transporter GLUT1. Activity is measured by DNA content using SYBR green in vitro. The class given is functional.
By inhibition is commonly meant the drop in the measured response relative to a control, in per cent. `Cc1cc(C)c2oc(-c3cccc(NC(=O)c4ccc([N+](=O)[O-])o4)c3C)nc2c1`: the inhibition turned out to be 11.4%.

For `CN1CCN(CCCN(C(=O)Nc2cc(C(F)(F)F)cc(C(F)(F)F)c2)c2ccccc2Cc2ccccc2)CC1`, the inhibition was 0.6%.

As for `CC(C)(C)c1nn(-c2ccccc2)c2[nH]c(=O)c(CNC3CCCCC3)cc12`, the inhibition is 1.69%.

For `O=C(c1cc(-c2cccs2)n[nH]1)N1CCN(S(=O)(=O)c2ccc(Br)cc2)CC1`, the inhibition was 0.07%.

In the case of `COc1ccc2cc(C(C)NC3CCN(c4cccc(NC(=O)c5ccncc5)c4)CC3)ccc2c1` (stereo not given), the inhibition amounted to 0.03%.

With `COc1cc(F)c2ncc(C#N)c(CCN3CCC(NCc4ccc5c(c4)OCCO5)CC3)c2c1`, the inhibition was found to be 91.3%.

With `CCc1ccccc1NC(=O)CN1CCN(c2ncnc3scc(-c4ccc(F)cc4)c23)CC1`, the inhibition turned out to be 1.81%.

Regarding `N#Cc1ccc(-c2ccc(OCC(O)CN3CCCN(Cc4cccc(O)c4Cl)CC3)cc2)cc1` (stereo not given), the inhibition turned out to be 4.04%.

For `O=C(NCCN1CCOCC1)c1ccc(-c2ccc(CNCCCc3ccccc3)cc2)nc1`, the inhibition was -1.5%.

As to `Oc1ccc(Nc2nc(N3CCCC3)c3ccccc3n2)cc1`, the inhibition worked out at 2.69%.

`CC(C)c1sc(N2CCCCC2)nc1C(=O)Nc1ccc(F)cc1C(F)(F)F`: the inhibition amounted to 2.82%.

In the case of `c1ccc(COc2ccc(Nc3ncnc4ccc(-c5ccc(CN6CCSCC6)o5)cc34)cc2)cc1`, the inhibition is 10.9%.

Regarding `COc1ccc(-c2cnc3[nH]cc(-c4ccc(C(=O)O)c(C)c4)c3c2)cn1`, the inhibition stood at 0.31%.

As for `COc1cc2nc(N(C)C)nc(Nc3ccc4c(cnn4Cc4ccccc4)c3)c2cc1OC`, the inhibition is -0.58%.

Turning to `Cc1ccc(Nc2nccc(NCC(O)c3cccc(C(F)(F)F)c3)n2)cc1` (stereo not given), the inhibition is 4.66%.

In the case of `O=c1cc(NCCCNCc2cn(S(=O)(=O)c3ccccc3)c3ccccc23)[nH]c2ccccc12`, the inhibition is -0.4%.

For `N#Cc1cccc(NC(=O)c2cccc(S(=O)(=O)NC3CCN(CC4CCCCC4)C3)c2)c1` (stereo not given), the inhibition worked out at 0.54%.

`CON=C1CCC(Cn2ccnc2)(c2ccc(Cl)cc2Cl)CC1` (stereo not given): the inhibition was found to be 7.4%.

As for `Cc1nnsc1C(=O)Nc1cccc(-c2cccc(-c3nc4cccc(C)c4[nH]3)c2)c1`, the inhibition was -0.36%.

As for `O=C(NC1CCN(CC2(c3ccccc3)CCCC2)CC1)c1n[nH]cc1Cl`, the inhibition is 0.19%.

For `O=c1ccc2ccc(F)c3c2n1CC3CN1CCC(NCc2cccc(-c3cccs3)c2)CC1` (stereo not given), the inhibition worked out at 6.55%.

As for `O=C(N/C=N/c1cc([N+](=O)[O-])c(-c2ccncc2)n1-c1ccccc1)c1cccc(O)c1`, the inhibition was 0.21%.

Take `O=c1ccc2ccc(F)cc2n1CCN1CCC(NCc2ccc(-c3ccccn3)s2)CC1`: the inhibition was found to be 4.21%.

With `Oc1cccc(CNCCCN(Cc2ccccc2)c2ccccc2)c1`, the inhibition stood at 1.74%.

Consider `CC(C)c1ccc(CN2CCC(NC(=O)c3ccc(-c4cccc(F)c4)s3)CC2)cc1`, for which the inhibition came out at 1.18%.

As to `CN1CCCC(CN2CCN(Cc3cccc(-c4ccc(-c5nc6ccccc6[nH]5)s4)c3)CC2)C1` (stereo not given), the inhibition was 7.08%.

On to `Cc1ccc(O)c(-c2cc(C(=O)Nc3ccc(S(=O)(=O)N4CCCC(C)C4)cc3)[nH]n2)c1` (stereo not given), for which the inhibition was -0.03%.

For `CCCc1cc(Cc2cnc(N)nc2N)c2cccnc2c1OC`, the inhibition amounted to 6.44%.

`COc1cc(C)cc(CN2CCC(Cc3ccccc3)CC2)c1O`: the inhibition worked out at 0.53%.

For the compound `CCN(CCCN1CCCCC1)c1cc(C)nc(Nc2cccc3c2CCCC3)n1`, the inhibition turned out to be 3.95%.

Take `CCCc1ccc(S(=O)(=O)Nc2ccc3c(c2)CCC3)cc1`: the inhibition came out at 1.93%.

On to `OC1CCCN(Cc2ccc(-c3ccc(-c4nc5cc(F)ccc5[nH]4)s3)cc2)C1` (stereo not given), for which the inhibition came out at 3.05%.

With `CCc1ccc(C2CCN(CCCCNC(=O)c3ccc(NC(=O)c4ccc(Cl)cc4)cc3)CC2)c(OC(C)=O)c1`, the inhibition came to 3.29%.

Consider `Oc1ccc2[nH]cc(C3CCN(CCCCCCCCCN4CCC(c5c[nH]c6ccc(O)cc56)CC4)CC3)c2c1`, for which the inhibition was -1.57%.

In the case of `CC(C)(Oc1c(C2CCN(CCCCNC(=O)c3ccc(-c4ccc(C#N)cc4)cc3)CC2)ccc2c1CCCC2)C(N)=O`, the inhibition was determined as 0.07%.

`CC(C)c1ccc(NC(=O)c2ccc(C(=O)NC3CCN(Cc4ccsc4)C3)cc2)cc1` (stereo not given): the inhibition amounted to 2.74%.

For the compound `COCCNCc1nc(-c2ccc3c(Nc4ccc(F)c(O)c4)ccnc3c2)cs1`, the inhibition stood at 2.38%.

In the case of `Nc1ncc(-c2ccc(S(=O)(=O)Nc3ccc(C(=O)N[C@@H](CCC(=O)O)C(=O)O)cc3)cc2)c(=O)[nH]1`, the inhibition turned out to be 4.56%.

For the compound `CCOC(=O)c1ccc(NC(=O)Nc2ccc(-c3cccc(-c4nc5cc(F)ccc5[nH]4)c3)cc2)cc1`, the inhibition came to 2.36%.

Take `CC(C)(CNC(=O)/C=C/c1ccc(Cl)c(Cl)c1)CNc1cc(=O)c2ccccc2[nH]1`: the inhibition was -0.77%.

The next assay deals with Hexose transporter 1 (Plasmodium falciparum) (UniProt O97467). In words: ST_JUDE_LEISH: Cytotoxicity at 2uM final concentration against transgenic Leishmania Mexicana promastigotes LmPfHT that are glucose transport deficient and complemented with the Plasmodium falciparum hexose transporter. Activity is measured by DNA content using SYBR green in vitro. Format: functional.
As for `Cc1cc(C)c2oc(-c3cccc(NC(=O)c4ccc([N+](=O)[O-])o4)c3C)nc2c1`, the inhibition was 10.4%.

For `CN1CCN(CCCN(C(=O)Nc2cc(C(F)(F)F)cc(C(F)(F)F)c2)c2ccccc2Cc2ccccc2)CC1`, the inhibition is 0.83%.

For the compound `CC(C)(C)c1nn(-c2ccccc2)c2[nH]c(=O)c(CNC3CCCCC3)cc12`, the inhibition turned out to be 1.5%.

In the case of `O=C(c1cc(-c2cccs2)n[nH]1)N1CCN(S(=O)(=O)c2ccc(Br)cc2)CC1`, the inhibition amounted to 3.88%.

As to `COc1ccc2cc(C(C)NC3CCN(c4cccc(NC(=O)c5ccncc5)c4)CC3)ccc2c1` (stereo not given), the inhibition was -0.06%.

As to `COc1cc(F)c2ncc(C#N)c(CCN3CCC(NCc4ccc5c(c4)OCCO5)CC3)c2c1`, the inhibition worked out at 95.1%.

Take `CCc1ccccc1NC(=O)CN1CCN(c2ncnc3scc(-c4ccc(F)cc4)c23)CC1`: the inhibition was found to be 3.65%.

In the case of `N#Cc1ccc(-c2ccc(OCC(O)CN3CCCN(Cc4cccc(O)c4Cl)CC3)cc2)cc1` (stereo not given), the inhibition was determined as 0.72%.

With `O=C(NCCN1CCOCC1)c1ccc(-c2ccc(CNCCCc3ccccc3)cc2)nc1`, the inhibition is -3%.

In the case of `Oc1ccc(Nc2nc(N3CCCC3)c3ccccc3n2)cc1`, the inhibition was 1.64%.

Regarding `CC(C)c1sc(N2CCCCC2)nc1C(=O)Nc1ccc(F)cc1C(F)(F)F`, the inhibition amounted to 0.82%.

Take `c1ccc(COc2ccc(Nc3ncnc4ccc(-c5ccc(CN6CCSCC6)o5)cc34)cc2)cc1`: the inhibition stood at 7.33%.

As to `COc1ccc(-c2cnc3[nH]cc(-c4ccc(C(=O)O)c(C)c4)c3c2)cn1`, the inhibition is -0.48%.

As for `COc1cc2nc(N(C)C)nc(Nc3ccc4c(cnn4Cc4ccccc4)c3)c2cc1OC`, the inhibition is -0.17%.

For `Cc1ccc(Nc2nccc(NCC(O)c3cccc(C(F)(F)F)c3)n2)cc1` (stereo not given), the inhibition is 4%.

Regarding `O=c1cc(NCCCNCc2cn(S(=O)(=O)c3ccccc3)c3ccccc23)[nH]c2ccccc12`, the inhibition is -0.55%.

Regarding `N#Cc1cccc(NC(=O)c2cccc(S(=O)(=O)NC3CCN(CC4CCCCC4)C3)c2)c1` (stereo not given), the inhibition was found to be 1.11%.

For the compound `CON=C1CCC(Cn2ccnc2)(c2ccc(Cl)cc2Cl)CC1` (stereo not given), the inhibition came out at 2.3%.

`Cc1nnsc1C(=O)Nc1cccc(-c2cccc(-c3nc4cccc(C)c4[nH]3)c2)c1`: the inhibition is -1.04%.

`O=C(NC1CCN(CC2(c3ccccc3)CCCC2)CC1)c1n[nH]cc1Cl`: the inhibition is 0.32%.

Turning to `O=c1ccc2ccc(F)c3c2n1CC3CN1CCC(NCc2cccc(-c3cccs3)c2)CC1` (stereo not given), the inhibition amounted to 8.34%.

Regarding `O=C(N/C=N/c1cc([N+](=O)[O-])c(-c2ccncc2)n1-c1ccccc1)c1cccc(O)c1`, the inhibition was 0.41%.

In the case of `O=c1ccc2ccc(F)cc2n1CCN1CCC(NCc2ccc(-c3ccccn3)s2)CC1`, the inhibition worked out at 3.12%.

Turning to `Oc1cccc(CNCCCN(Cc2ccccc2)c2ccccc2)c1`, the inhibition was -0.63%.

In the case of `CC(C)c1ccc(CN2CCC(NC(=O)c3ccc(-c4cccc(F)c4)s3)CC2)cc1`, the inhibition is -0.01%.

Regarding `CN1CCCC(CN2CCN(Cc3cccc(-c4ccc(-c5nc6ccccc6[nH]5)s4)c3)CC2)C1` (stereo not given), the inhibition worked out at 6.85%.

`Cc1ccc(O)c(-c2cc(C(=O)Nc3ccc(S(=O)(=O)N4CCCC(C)C4)cc3)[nH]n2)c1` (stereo not given): the inhibition is -0.51%.

For the compound `CCCc1cc(Cc2cnc(N)nc2N)c2cccnc2c1OC`, the inhibition turned out to be 4.01%.

`COc1cc(C)cc(CN2CCC(Cc3ccccc3)CC2)c1O`: the inhibition was 0.17%.

With `CCN(CCCN1CCCCC1)c1cc(C)nc(Nc2cccc3c2CCCC3)n1`, the inhibition is 2.39%.

As for `CCCc1ccc(S(=O)(=O)Nc2ccc3c(c2)CCC3)cc1`, the inhibition was found to be 4.05%.

As to `OC1CCCN(Cc2ccc(-c3ccc(-c4nc5cc(F)ccc5[nH]4)s3)cc2)C1` (stereo not given), the inhibition stood at 2.51%.

For `CCc1ccc(C2CCN(CCCCNC(=O)c3ccc(NC(=O)c4ccc(Cl)cc4)cc3)CC2)c(OC(C)=O)c1`, the inhibition was determined as 3.47%.

For `Oc1ccc2[nH]cc(C3CCN(CCCCCCCCCN4CCC(c5c[nH]c6ccc(O)cc56)CC4)CC3)c2c1`, the inhibition is -1.31%.

Regarding `CC(C)(Oc1c(C2CCN(CCCCNC(=O)c3ccc(-c4ccc(C#N)cc4)cc3)CC2)ccc2c1CCCC2)C(N)=O`, the inhibition stood at 0.7%.

For `CC(C)c1ccc(NC(=O)c2ccc(C(=O)NC3CCN(Cc4ccsc4)C3)cc2)cc1` (stereo not given), the inhibition was 4.64%.

In the case of `COCCNCc1nc(-c2ccc3c(Nc4ccc(F)c(O)c4)ccnc3c2)cs1`, the inhibition came to 1.29%.

`Nc1ncc(-c2ccc(S(=O)(=O)Nc3ccc(C(=O)N[C@@H](CCC(=O)O)C(=O)O)cc3)cc2)c(=O)[nH]1`: the inhibition was found to be 4.19%.

Consider `CCOC(=O)c1ccc(NC(=O)Nc2ccc(-c3cccc(-c4nc5cc(F)ccc5[nH]4)c3)cc2)cc1`, for which the inhibition was 2.86%.

Consider `CC(C)(CNC(=O)/C=C/c1ccc(Cl)c(Cl)c1)CNc1cc(=O)c2ccccc2[nH]1`, for which the inhibition worked out at 0.05%.
